# Assay results taken from PubChem BioAssay (Tox21).
# A number with no mark means an inactive call. Results filed as inconclusive are left out. Where a call stands in place of a potency, no number is given. The source made the active and inactive calls. Unless noted, calls follow the shape of the dose curve; as a rule, active = well fitted curve in the direction sought with a large enough effect in the repeat runs; inconclusive = weak or mixed curves; inactive = no such curve, though single readings can be large; an effect the other way counts as inactive or inconclusive.
# What was measured:
# [1] = qHTS assay for small molecules that induce genotoxicity in human embryonic kidney cells expressing luciferase-tagged ATAD5 (AID 651632); also: nearly all actives have a fitted effect of over 15% in size
# How it was run: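 Increased luciferase signal from ATAD5-tagged reporter cells indicates DNA-damage-driven ATAD5 induction. HEK293T cells are treated for 16 hr at 37C before detection with Amplite.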
# [2] = qHTS assay for small molecule agonists of the p53 signaling pathway - cell viability (AID 651633; calls by dose curve;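 also: p53RE-bla HCT reporter cells with a stable beta-lactamase p53 reporter; series mostly up to about 83 µM; nearly all actives have a fitted effect of over 30% in size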)
# How it was run: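 p53RE-bla cells were treated with compound for 16 hours at 37 C. Cytotoxicity was then measured as CellTiter-Glo luminescence after 30 min at room temperature.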
# [3] = qHTS assay for small molecules that induce genotoxicity in human embryonic kidney cells expressing luciferase-tagged ATAD5 - cell viability (AID 651634; calls by dose curve; also: nearly all actives have a fitted effect of over 25% in size)
# How it was run: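 Cytotoxicity counterscreen in HEK293T cells bearing an ATAD5-luciferase reporter: live-cell protease activity measured by CellTiter-Fluor fluorescence after 15.5 hr compound exposure.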
# [4] = qHTS assay for small molecule disruptors of the mitochondrial membrane potential - cell viability (AID 720634; calls by dose curve; also: nearly all actives have a fitted effect of over 20% in size; also: potency is read from the fitted curve at half-maximal effect)
# How it was run: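 After overnight attachment at 37 C, HepG2 cells received compound or DMSO vehicle for 1 hr. Viability is then taken from ATP-driven luminescence following a 30 min room-temperature CellTiter-Glo step.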
# [5] = qHTS assay to test for compound auto fluorescence at 590 nm (red) in HepG2 cells (AID 720674)
# How it was run: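 Fluorescence at 590 nm emission following 540 nm excitation was recorded from HepG2 wells one hour after compound transfer, with DMSO-only wells as vehicle and Rose Bengal sodium equivalency as the scale.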
# [6] = qHTS assay to test for compound auto fluorescence at 535 nm (green) in HepG2 cells (AID 720675)
# [7] = qHTS assay to test for compound auto fluorescence at 460 nm (blue) in HEK293 cells (AID 720678)
# How it was run: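 Intrinsic compound fluorescence is recorded in live HEK293 cultures after overnight incubation at 37C, 5% CO2, using excitation 405 nm and emission 460 nm. Values are referenced to triamterene.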
# [8] = qHTS assay to test for compound auto fluorescence at 590 nm (red) in HEK293 cells (AID 720679)
# How it was run: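 Red autofluorescence, HEK293 cells: 2,000 cells/well; attach 4-5 hr 37C; add 23 nL cpd or DMSO; incubate o/n 37C 5% CO2; read Ex540/Em590; Rose Bengal sodium reference.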
# [9] = qHTS assay to test for compound auto fluorescence at 535 nm (green) in HEK293 cells (AID 720680)
# [10] = qHTS assay to test for compound auto fluorescence at 460 nm (blue) in HEK293 cell free culture (AID 720681)
# How it was run: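 Compounds were added to cell-free DMEM with 10% FBS and fluorescence read directly. The blue channel used 405 nm excitation and 460 nm emission, with triamterene as the reference fluorophore.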
# [11] = qHTS assay to test for compound auto fluorescence at 535 nm (green) in HEK293 cell free culture (AID 720682)
# How it was run: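 Fluorescein serves as the green reference fluorophore; each compound's intrinsic emission at 535 nm (excitation 485 nm) is reported as an equivalent amount of that dye, measured in serum-containing DMEM without cells.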
# [12] = qHTS assay to test for compound auto fluorescence at 590 nm (red) in HEK293 cell free culture (AID 720683)
# How it was run: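 Cell-free wells of DMEM with 10% FBS received compound, and intrinsic fluorescence was read at excitation/emission 540/590 nm. Values expressed as equivalence to Rose Bengal sodium.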
# [13] = qHTS assay to test for compound auto fluorescence at 590 nm (red) in HepG2 cell free culture (AID 720684)
# How it was run: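 Compounds are added to culture medium (MEM, 10% FBS) lacking cells, then fluorescence is read at excitation 540 nm, emission 590 nm, with Rose Bengal sodium as the equivalency standard.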
# [14] = qHTS assay to test for compound auto fluorescence at 460 nm (blue) in HepG2 cell free culture (AID 720685)
# How it was run: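 Compound (23 nL) or DMSO pinned into cell-free MEM with 10% FBS; blue fluorescence read at 405/460 nm excitation/emission, expressed as auto-fluorescence equivalency to triamterene.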
# [15] = qHTS assay to test for compound auto fluorescence at 535 nm (green) in HepG2 cell free culture (AID 720686)
# [16] = qHTS assay to test for compound auto fluorescence at 460 nm (blue) in HepG2 cells (AID 720687)
# How it was run: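 HepG2 cells in MEM with 10% FBS, attached overnight at 37 C, were exposed to compound or DMSO for 1 hr at 37 C, 5% CO2. Blue fluorescence was read at 405/460 nm, with triamterene as reference fluorophore.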
# [17] = biological target: Glucocorticoid receptor (Homo sapiens) (UniProt P04150); experiment: qHTS assay to identify small molecule agonists of the glucocorticoid receptor (GR) signaling pathway (AID 720691; active = well fitted activation curve with a large enough effect in the signal ratio in the repeat runs, not every such curve was filed as active; the % refers to the signal ratio)
# How it was run: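 Agonist mode in a HeLa line carrying a GRE-controlled beta-lactamase reporter. Compounds act for 18 h at 37 C before a 2 h room-temperature FRET substrate step and fluorescence reading.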
# [18] = qHTS assay for small molecule disruptors of the mitochondrial membrane potential (AID 720635); also: potency is read from the fitted curve at half-maximal effect
# How it was run: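 HepG2 cells exposed to compound 1 hr at 37C, then Mito-MPS dye 30 min. Ratio read of aggregate (540/590 nm) versus monomer (490/535 nm) fluorescence.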
# [19] = biological target: Glucocorticoid receptor (Homo sapiens) (UniProt P04150); experiment: qHTS assay to identify small molecule antagonists of the glucocorticoid receptor (GR) signaling pathway (AID 720692; active = well fitted inhibition curve with a large enough effect in the signal ratio in the repeat runs, not every such curve was filed as active; the % refers to the signal ratio)
# How it was run: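 Cells plated, rested 4 h at 37 C/5% CO2; compounds in DMSO pin-transferred; dexamethasone added to 5 nM final; 18 h at 37 C; B/G FRET substrate added, 2 h room temperature; fluorescence measured.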
# Glucocorticoid receptor (Homo sapiens), sequence (P04150 whole entry, looked up): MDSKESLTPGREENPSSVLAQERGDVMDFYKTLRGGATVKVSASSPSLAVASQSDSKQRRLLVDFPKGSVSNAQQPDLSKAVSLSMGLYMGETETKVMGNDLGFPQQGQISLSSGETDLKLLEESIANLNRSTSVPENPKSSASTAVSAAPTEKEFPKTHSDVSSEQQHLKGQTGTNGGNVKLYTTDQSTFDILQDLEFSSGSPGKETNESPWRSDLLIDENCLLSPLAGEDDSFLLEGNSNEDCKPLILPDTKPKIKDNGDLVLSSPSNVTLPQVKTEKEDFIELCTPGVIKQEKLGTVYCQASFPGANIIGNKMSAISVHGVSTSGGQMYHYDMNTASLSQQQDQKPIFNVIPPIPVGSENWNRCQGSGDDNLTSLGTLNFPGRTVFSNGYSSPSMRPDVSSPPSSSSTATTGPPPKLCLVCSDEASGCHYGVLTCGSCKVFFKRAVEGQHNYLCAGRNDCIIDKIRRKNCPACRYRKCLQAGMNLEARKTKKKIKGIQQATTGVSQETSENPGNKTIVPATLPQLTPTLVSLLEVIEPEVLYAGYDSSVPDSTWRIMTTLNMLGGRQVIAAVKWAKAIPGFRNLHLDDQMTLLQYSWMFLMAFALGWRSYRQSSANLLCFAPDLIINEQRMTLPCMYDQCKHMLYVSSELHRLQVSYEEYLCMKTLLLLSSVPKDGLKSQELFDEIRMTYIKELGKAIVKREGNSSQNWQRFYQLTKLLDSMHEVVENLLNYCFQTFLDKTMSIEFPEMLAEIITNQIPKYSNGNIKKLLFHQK
smiles,measurement,setting,value
O=C(CBr)c1ccccc1,Potency,[1],inactive
same,Potency,[2],inactive
same,Potency,[3],inactive
same,Potency,[4],inactive
same,outcome,[5],inactive
same,outcome,[6],inactive
same,outcome,[7],inactive
same,outcome,[8],inactive
same,outcome,[9],inactive
same,outcome,[10],inactive
same,outcome,[11],inactive
same,outcome,[12],inactive
same,outcome,[13],inactive
same,outcome,[14],inactive
same,outcome,[15],inactive
same,outcome,[16],inactive
same,outcome,[17],inactive
CCCC(=O)Cl,Potency,[1],inactive
same,Potency,[3],inactive
same,Potency,[4],inactive
same,Potency,[18],inactive
same,outcome,[5],inactive
same,outcome,[6],inactive
same,outcome,[7],inactive
same,outcome,[8],inactive
same,outcome,[9],inactive
same,outcome,[10],inactive
same,outcome,[11],inactive
same,outcome,[12],inactive
same,outcome,[13],inactive
same,outcome,[14],inactive
same,outcome,[15],inactive
same,outcome,[16],inactive
same,outcome,[17],inactive
same,Potency,[19],inactive
CC(=O)[C@H]1CC[C@H]2[C@@H]3CC[C@H]4C[C@](C)(O)CC[C@]4(C)[C@H]3CC[C@]12C,Potency,[1],inactive
same,Potency,[3],inactive
same,Potency,[4],inactive
same,Potency,[18],inactive
same,outcome,[6],inactive
same,outcome,[7],inactive
same,outcome,[8],inactive
same,outcome,[9],inactive
same,outcome,[11],inactive
same,outcome,[12],inactive
same,outcome,[13],inactive
same,outcome,[14],inactive
same,outcome,[15],inactive
same,outcome,[16],inactive
same,outcome,[17],inactive
same,Potency,[19],inactive
Clc1cccc2ccccc12,Potency,[1],inactive
same,Potency,[4],inactive
same,Potency,[18],inactive
same,outcome,[5],inactive
same,outcome,[6],inactive
same,outcome,[7],inactive
same,outcome,[8],inactive
same,outcome,[9],inactive
same,outcome,[10],inactive
same,outcome,[11],inactive
same,outcome,[12],inactive
same,outcome,[13],inactive
same,outcome,[14],inactive
same,outcome,[15],inactive
same,outcome,[16],inactive
Clc1ccc(C(OCCN2CCCCC2)c2ccccc2)cc1 (configuration not stated),Potency,[1],inactive
same,Potency,[3],inactive
same,Potency,[4],inactive
same,"fluorescence, relative to Rose Bengal",[5],-0.716% [at 18.6 µM]
same,"fluorescence, % of fluorescein control",[6],-0.0264% [at 18.6 µM]
same,"fluorescence, % of triamterene",[7],0.0368% [at 18.6 µM]
same,"fluorescence, % of fluorescent control",[8],0.965% [at 18.6 µM]
same,"fluorescence, % of fluorescein",[9],-0.14% [at 18.6 µM]
same,"fluorescence, % of fluorescent control",[10],-0.141% [at 18.6 µM]
same,activity change,[11],-0.263% [at 18.6 µM]
same,"fluorescence, % of fluorescent control",[12],0.321% [at 18.6 µM]
same,"fluorescence, % of Rose Bengal",[13],0.0745% [at 18.6 µM]
same,"fluorescence, % of fluorescent control",[14],0.0001% [at 18.6 µM]
same,"fluorescence, % of fluorescein control",[15],-0.0362% [at 18.6 µM]
same,outcome,[17],inactive
same,Potency,[19],inactive
O=C(Nc1ccccc1)Nc1cnns1,Potency,[1],inactive
same,Potency,[3],inactive
same,Potency,[4],inactive
same,outcome,[5],inactive
same,outcome,[6],inactive
same,outcome,[7],inactive
same,outcome,[9],inactive
same,outcome,[10],inactive
same,outcome,[11],inactive
same,outcome,[12],inactive
same,outcome,[13],inactive
same,outcome,[14],inactive
same,outcome,[15],inactive
same,outcome,[16],inactive
same,Potency,[19],inactive
COCCOCCO,Potency,[1],inactive
same,Potency,[3],inactive
same,Potency,[4],inactive
same,outcome,[5],inactive
same,outcome,[6],inactive
same,outcome,[7],inactive
same,outcome,[9],inactive
same,outcome,[10],inactive
same,outcome,[11],inactive
same,outcome,[12],inactive
same,outcome,[13],inactive
same,outcome,[14],inactive
same,outcome,[15],inactive
NC(=O)C(Cl)(Cl)Cl,Potency,[1],inactive
same,Potency,[3],inactive
same,Potency,[4],inactive
same,outcome,[5],inactive
same,outcome,[6],inactive
same,outcome,[7],inactive
same,outcome,[8],inactive
same,outcome,[9],inactive
same,outcome,[10],inactive
same,outcome,[11],inactive
same,outcome,[12],inactive
same,outcome,[13],inactive
same,outcome,[14],inactive
same,outcome,[15],inactive
same,outcome,[16],inactive
CC(O)(CS(=O)(=O)c1ccc(F)cc1)C(=O)Nc1ccc(C#N)c(C(F)(F)F)c1 (configuration not stated),Potency,[1],inactive
same,Potency,[3],inactive
same,outcome,[5],inactive
same,outcome,[6],inactive
same,outcome,[7],inactive
same,outcome,[8],inactive
same,outcome,[9],inactive
same,outcome,[11],inactive
same,outcome,[12],inactive
same,outcome,[13],inactive
same,outcome,[14],inactive
same,outcome,[15],inactive
same,outcome,[16],inactive
same,outcome,[17],inactive
same,Potency,[19],inactive
CC1(C)CCC(Cc2ccc(Cl)cc2)C1(O)Cn1cncn1 (configuration not stated),Potency,[1],inactive
same,Potency,[4],54.5 µM (active)
same,Potency,[18],54.5 µM (active)
same,outcome,[6],inactive
same,outcome,[7],inactive
same,outcome,[8],inactive
same,outcome,[9],inactive
same,outcome,[10],inactive
same,outcome,[11],inactive
same,outcome,[12],inactive
same,outcome,[13],inactive
same,outcome,[14],inactive
same,outcome,[15],inactive
same,outcome,[16],inactive
O=C(O)CC(Cl)C(=O)O (configuration not stated),Potency,[1],inactive
same,Potency,[3],inactive
same,outcome,[5],inactive
same,outcome,[6],inactive
same,outcome,[7],inactive
same,outcome,[8],inactive
same,outcome,[9],inactive
same,outcome,[10],inactive
same,outcome,[11],inactive
same,outcome,[12],inactive
same,outcome,[13],inactive
same,outcome,[14],inactive
same,outcome,[15],inactive
same,outcome,[16],inactive
same,outcome,[17],inactive
same,Potency,[19],inactive
CCOP(=O)(OCC)Oc1ccc([N+](=O)[O-])cc1,Potency,[1],inactive
same,Potency,[3],inactive
same,Potency,[4],inactive
same,Potency,[18],inactive
same,outcome,[5],inactive
same,outcome,[6],inactive
same,outcome,[7],inactive
same,outcome,[8],inactive
same,outcome,[9],inactive
same,outcome,[10],inactive
same,outcome,[11],inactive
same,outcome,[12],inactive
same,outcome,[13],inactive
same,outcome,[14],inactive
same,outcome,[15],inactive
same,outcome,[16],inactive
Cc1c(F)c(F)c(COC(=O)C2C(/C=C(\Cl)C(F)(F)F)C2(C)C)c(F)c1F (configuration not stated),Potency,[1],inactive
same,Potency,[3],inactive
same,Potency,[4],inactive
same,outcome,[5],inactive
same,outcome,[6],inactive
same,outcome,[7],inactive
same,outcome,[9],inactive
same,outcome,[10],inactive
same,outcome,[11],inactive
same,outcome,[12],inactive
same,outcome,[13],inactive
same,outcome,[14],inactive
same,outcome,[15],inactive
same,outcome,[16],inactive
same,outcome,[17],inactive
O=[N+]([O-])C(Br)(CO)CO,Potency,[1],inactive
same,Potency,[3],inactive
same,Potency,[4],inactive
same,outcome,[5],inactive
same,outcome,[6],inactive
same,outcome,[7],inactive
same,outcome,[8],inactive
same,outcome,[9],inactive
same,outcome,[10],inactive
same,outcome,[11],inactive
same,outcome,[12],inactive
same,outcome,[13],inactive
same,outcome,[14],inactive
same,outcome,[15],inactive
same,outcome,[16],inactive
CCOP(O)OCC,Potency,[1],inactive
same,Potency,[2],inactive
same,Potency,[4],inactive
same,outcome,[5],inactive
same,outcome,[6],inactive
same,outcome,[7],inactive
same,outcome,[8],inactive
same,outcome,[9],inactive
same,outcome,[10],inactive
same,outcome,[11],inactive
same,outcome,[12],inactive
same,outcome,[13],inactive
same,outcome,[14],inactive
same,outcome,[15],inactive
same,outcome,[16],inactive
same,outcome,[17],inactive
same,Potency,[19],inactive
O=S(=O)(Cl)c1ccccc1,Potency,[1],inactive
same,Potency,[2],inactive
same,Potency,[4],inactive
same,outcome,[5],inactive
same,outcome,[6],inactive
same,outcome,[7],inactive
same,outcome,[8],inactive
same,outcome,[9],inactive
same,outcome,[10],inactive
same,outcome,[11],inactive
same,outcome,[12],inactive
same,outcome,[13],inactive
same,outcome,[14],inactive
same,outcome,[15],inactive
same,outcome,[16],inactive
COP(=S)(Oc1cc(Cl)c(Br)cc1Cl)c1ccccc1 (configuration not stated),Potency,[1],inactive
same,Potency,[4],48.6 µM (active)
same,outcome,[6],inactive
same,outcome,[7],inactive
same,outcome,[8],inactive
same,outcome,[9],inactive
same,outcome,[10],inactive
same,outcome,[11],inactive
same,outcome,[12],inactive
same,outcome,[13],inactive
same,outcome,[14],inactive
same,outcome,[15],inactive
same,outcome,[16],inactive
same,outcome,[17],inactive
